Reference: PubChem BioAssay (Tox21)
Where “and” joins values, the source holds several entries; their conditions need not be identical. Identical values can stand only once. Results filed as inconclusive are left out. The source holds several records for some structures; these can differ, active in one and inactive in another. Calls of active or inactive are those of the source. Unless noted, the call rests on the fitted dose curve; in most records, active means well fitted curve in the direction sought with a large enough effect in the repeat runs; inconclusive means weak or mixed curves; inactive means no such curve, though single readings can be large; an effect the other way counts as inactive or inconclusive.

How the values were obtained:
[1] = qHTS assay to identify small molecule agonists of the hypoxia (HIF-1) signaling pathway - cell viability counter screen (AID 1224844; calls by dose curve; further: nearly all actives have a fitted effect of over 50% in size; further: potency means the concentration at half of the fitted maximal effect)
Outline: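 Cytotoxicity measured by CellTiter-Glo ATP luminescence in the wells also read for beta-lactamase signal. Cells were HRE-bla ME-180 (2,000/well, 0.5% dialyzed FBS), exposed to compounds for 17 h at 37C.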

[2] = qHTS assay to identify small molecule agonists of H2AX (AID 1224845; active means well fitted activation curve with a large enough effect in the signal ratio in the repeat runs, not every such curve was filed as active; the % refers to the signal ratio; further: potency means the concentration at half of the fitted maximal effect)
Outline: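 Wild-type CHO-K1 cells, plated overnight, exposed 3hr at 37C to 15 concentrations (0.76% DMSO final). Lysed, then HTRF anti-pH2AX (S139) cryptate and anti-H2AX-d2 antibodies, 24 hr room temperature; 665/620 nm emission read.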

[3] = qHTS assay to identify small molecule agonists of the hypoxia (HIF-1) signaling pathway (AID 1224846; active means well fitted activation curve with a large enough effect in the signal ratio in the repeat runs, not every such curve was filed as active; the % refers to the signal ratio)
Outline: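 Compounds added to ME-180 cells carrying hypoxia-response-element beta-lactamase reporter (0.5% dialyzed FBS, 5 h preplating), 17 h at 37C; agonist activity detected by CCF4-AM B/G FRET read-out.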

[4] = qHTS assay to identify small molecule agonists of H2AX - cell viability counter screen (AID 1224847; calls by dose curve; further: nearly all actives have a fitted effect of over 30% in size; further: potency means the concentration at half of the fitted maximal effect)
Outline: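 Compounds tested at 15 concentrations were incubated 3 hr at 37C with wild-type CHO-K1 cells; cellular ATP-based luminescence (CellTiter-Glo) indicated viability.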

[5] = qHTS RealTime-Glo MT Cell Viability Assay in HepG2 cells - 24 hour (AID 1224867); further: nearly all actives have a fitted effect of over 50% in size; further: potency means the concentration at half of the fitted maximal effect
Outline: (§1)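 Real-time, nonlytic viability: 600 HepG2 cells/well mixed with NanoLuc enzyme plus prosubstrate; 5 h settle, compound (DMSO) added by pintool; luminescence monitored over 40 h at 37 C.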

[6] = qHTS RealTime-Glo MT Cell Viability Assay in HEK293 cells - 32 hour (AID 1224868); further: nearly all actives have a fitted effect of over 50% in size; further: potency means the concentration at half of the fitted maximal effect
Outline: (§2)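 Cells + reagent dispensed (600 cells/well, HEK293) → 5 h at 37 C/5% CO2 → 23 nL compound in DMSO pinned → 40 h at 37 C → luminescence read at 0, 8, 16, 24, 32, 40 h.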

[7] = A CellTox Green Cytotoxicity Assay to monitor cytotoxicity in HEK293 cells - 0 hour (AID 1224869); further: nearly all actives have a fitted effect of over 50% in size
Outline: (§3)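 Fluorescence from a DNA-binding dye excluded by viable cells was measured repeatedly in the same HEK293 wells (600 cells/well) during continuous compound exposure at 37 C. Each assay gives one read point: 0, 8, 16, 24, 32 or 40 h.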

[8] = qHTS RealTime-Glo MT Cell Viability Assay in HepG2 cells - 40 hour (AID 1224870); further: nearly all actives have a fitted effect of over 50% in size; further: potency means the concentration at half of the fitted maximal effect
Outline: (§4)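 HepG2 cells (600/well) mixed with RealTime-Glo MT reagent, settled 5 h at 37 C/5% CO2 before compound addition. Nonlytic NanoLuc luminescence from viable-cell prosubstrate reduction read repeatedly during 40 h treatment at 37 C.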

[9] = A CellTox Green Cytotoxicity Assay to monitor cytotoxicity in HEK293 cells - 40 hour (AID 1224871); further: nearly all actives have a fitted effect of over 45% in size; further: potency means the concentration at half of the fitted maximal effect
Outline: as §3

[10] = qHTS RealTime-Glo MT Cell Viability Assay in HEK293 cells - 16 hour (AID 1224872); further: nearly all actives have a fitted effect of over 50% in size; further: potency means the concentration at half of the fitted maximal effect
Outline: as §2

[11] = qHTS RealTime-Glo MT Cell Viability Assay in HepG2 cells - 8 hour (AID 1224873); further: nearly all actives have a fitted effect of over 55% in size
Outline: as §4

[12] = qHTS RealTime-Glo MT Cell Viability Assay in HEK293 cells - 40 hour (AID 1224874); conditions: RealTime-Glo luminescence; max response: stronger effect = lower value; further: nearly all actives have a fitted effect of over 50% in size; further: potency means the concentration at half of the fitted maximal effect
Outline: (§5)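 Luminescence, which tracks viable cell number through reduction of the prosubstrate to a NanoLuc substrate, was read over continuous 37 C culture. Cells (600/well) were premixed with reagent and rested 5 h before 23 nL of compound in DMSO was pinned.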

[13] = A CellTox Green Cytotoxicity Assay to monitor cytotoxicity in HEK293 cells - 24 hour (AID 1224875); further: nearly all actives have a fitted effect of over 45% in size; further: potency means the concentration at half of the fitted maximal effect
Outline: as §3

[14] = A CellTox Green Cytotoxicity Assay to monitor cytotoxicity in HepG2 cells - 16 hour (AID 1224876); further: nearly all actives have a fitted effect of over 45% in size; further: potency means the concentration at half of the fitted maximal effect
Outline: (§6)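 Real-time cytotoxicity: fluorescence of a cell-impermeant cyanine dye binding DNA of dead HepG2 cells, measured repeatedly (0–40 h) during compound exposure at 37 C. Cells seeded 600/well with reagent, dosed after 5 h.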

[15] = qHTS RealTime-Glo MT Cell Viability Assay in HepG2 cells - 32 hour (AID 1224877); further: nearly all actives have a fitted effect of over 55% in size; further: potency means the concentration at half of the fitted maximal effect
Outline: as §1

[16] = A CellTox Green Cytotoxicity Assay to monitor cytotoxicity in HepG2 cells - 40 hour (AID 1224879); further: nearly all actives have a fitted effect of over 40% in size; further: potency means the concentration at half of the fitted maximal effect
Outline: as §6

[17] = qHTS RealTime-Glo MT Cell Viability Assay in HEK293 cells - 0 hour (AID 1224880); further: nearly all actives have a fitted effect of over 45% in size; further: potency means the concentration at half of the fitted maximal effect
Outline: as §5

[18] = qHTS assay to identify small molecule antagonists of the estrogen related receptor (ERR) signaling pathway from Tox21 library (AID 1224848); further: nearly all actives have a fitted effect of over 50% in size
Outline: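 Compounds dissolved in DMSO are pin-transferred onto ERR reporter cells (2,000 per well) that have settled for 6 h at 37 C. Plates then incubate 18 h at 37 C before ONE-Glo luciferase reagent and a luminescence read 30 min later.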

[19] = qHTS assay to identify small molecule agonists of the estrogen related receptor (ERR) signaling pathway from Tox21 library (AID 1224849; calls by dose curve; further: nearly all actives have a fitted effect of over 15% in size); conditions: ERR reporter cell line, ONE-Glo luciferase, 18 h
Outline: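 Luminescent agonist read-out (One-Glo, 30-minute room-temperature incubation) following 18-hour compound treatment at 37 C of the ERR cell line, which had been plated 6 hours before dosing.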

[20] = A CellTox Green Cytotoxicity Assay to monitor cytotoxicity in HepG2 cells - 24 hour (AID 1224878); further: nearly all actives have a fitted effect of over 45% in size
Outline: as §6
On the % scale 0 is the no-effect control and ±100 the full control effect.

Clc1ccc(Sc2cc(Cl)c(Cl)cc2Cl)cc1
inactive: Potency [1] | Potency [2] | outcome [3] | Potency [4] | Potency [5] | Potency [6] | Potency [7] | Potency [8] | Potency [9] | Potency [10] | Potency [11] | max response [12] -26.8% and 1% | Potency [13] | Potency [14] | Potency [15] | Potency [16] | Potency [17]

COCCOCCOCCO
inactive: Potency [1] | Potency [2] | outcome [3] | Potency [4] | Potency [18] | activity change, positive = activation ([19]; at 92.4 µM (top of the series)) 3.34% and 5.65% | Potency [5] | Potency [6] | Potency [7] | Potency [8] | Potency [9] | Potency [10] | Potency [11] | max response [12] 4.57% and 6.41% | Potency [13] | Potency [14] | Potency [15] | Potency [20] | Potency [16]

NCCN
inactive and 13.8 µM (active): Potency [8]
inactive and 21.9 µM (active): Potency [15]
inactive and 38.9 µM (active): Potency [5]
inactive: Potency [1] | Potency [2] | outcome [3] | Potency [4] | Potency [6] | Potency [7] | Potency [9] | Potency [10] | Potency [11] | max response [12] 7.37% and 0.29% | Potency [13] | Potency [14] | Potency [16]

CCO[Si](CCCNC(N)=O)(OCC)OCC
inactive: Potency [1] | Potency [2] | outcome [3] | Potency [4] | Potency [18] | activity change, positive = activation ([19]; at 92.4 µM (top of the series)) 8.59% and 5.1% | Potency [5] | Potency [6] | Potency [7] | Potency [8] | Potency [9] | Potency [10] | Potency [11] | max response [12] -7.6% and 2.5% | Potency [13] | Potency [14] | Potency [15] | Potency [16] | Potency [17]

CC(C)(C)c1cccc(C(C)(C)C)c1O
active: Potency [12] 21.4 µM
24 µM (active) and inactive: Potency [6]
38 µM (active) and inactive: Potency [10]
53.7 µM (active) and inactive: Potency [1]
inactive: Potency [2] | outcome [3] | Potency [4] | Potency [5] | Potency [7] | Potency [8] | max response [12] 1.57% | Potency [14] | Potency [15] | Potency [20] | Potency [16] | Potency [17]
47.9 µM (active) and inactive: Potency [9]

IC(I)I
inactive: Potency [1] | Potency [2] | outcome [3] | Potency [4] | Potency [18] | activity change, positive = activation ([19]; at 92.4 µM (top of the series)) 0.549% and 0.511% | Potency [6] | Potency [7] | Potency [9] | Potency [10] | max response [12] 7.94% and 2.04% | Potency [13] | Potency [14] | Potency [20] | Potency [16] | Potency [17]
active: Potency [5] 38.8 µM and 38.9 µM | Potency [8] 21.8 µM and 4.9 µM | Potency [15] 24.5 µM and 17.4 µM

O=C(O)c1cc(=O)[nH]c(=O)[nH]1
inactive: Potency [1] | Potency [2] | outcome [3] | Potency [4] | Potency [18] | activity change, positive = activation ([19]; at 92.4 µM (top of the series)) 2.48% | Potency [5] | Potency [6] | Potency [7] | Potency [8] | Potency [9] | Potency [10] | Potency [11] | max response [12] 10.8% and 0.747% | Potency [13] | Potency [14] | Potency [15] | Potency [20] | Potency [16]

O=C(O)CCCCCCCCCCCC(=O)O
27.1 µM (active) and inactive: Potency [9]
111 µM (active) and inactive: Potency [2]
48.2 µM (active) and inactive: Potency [1] | Potency [16]
inactive: outcome [3] | Potency [4] | Potency [18] | activity change, positive = activation ([19]; at 92.4 µM (top of the series)) -2.27% | Potency [5] | Potency [7] | Potency [8] | Potency [10] | Potency [11] | max response [12] 7.31% | Potency [13] | Potency [14] | Potency [15] | Potency [20] | Potency [17]

Cc1ccc(C(C)(C)C)c(O)c1
inactive: Potency [1] | Potency [2] | outcome [3] | activity change, positive = activation ([19]; at 92.4 µM (top of the series)) -17.4% and -15.2% | Potency [5] | Potency [6] | Potency [7] | Potency [8] | Potency [10] | Potency [11] | max response [12] -23.8% and -20.7% | Potency [15] | Potency [17]
active: Potency [4] 97.5 µM and 89.8 µM | Potency [9] 23.8 µM and 24.5 µM | Potency [13] 23.8 µM and 24.5 µM | Potency [14] 38.9 µM | Potency [16] 34.7 µM

Nc1cc([N+](=O)[O-])ccc1C(=O)O
inactive: Potency [1] | Potency [2] | outcome [3] | Potency [4] | Potency [5] | Potency [6] | Potency [7] | Potency [8] | Potency [9] | Potency [10] | Potency [11] | max response [12] 9.73% and 6.1% | Potency [13] | Potency [14] | Potency [15] | Potency [16]

CC(=O)[C@@]1(O)CC[C@H]2[C@@H]3C[C@H](C)C4=CC(=O)C=C[C@]4(C)[C@@]3(F)[C@@H](O)C[C@@]21C
active: Potency [12] 19.5 µM | Potency [17] 5.49 µM and 3.01 µM
19.5 µM (active) and inactive: Potency [6]
inactive: Potency [1] | Potency [2] | outcome [3] | Potency [4] | activity change, positive = activation ([19]; at 42.5 µM (top of the series)) -14.9% | activity change, positive = activation ([19]; at 92.4 µM (top of the series)) -31% | Potency [5] | Potency [7] | Potency [8] | Potency [9] | Potency [11] | max response [12] -3.14% | Potency [13] | Potency [14] | Potency [15] | Potency [20] | Potency [16]
38.9 µM (active) and inactive: Potency [10]

CC/C=C\C/C=C\C/C=C\CCCCCCCC(=O)O
inactive: Potency [1] | Potency [2] | outcome [3] | Potency [4] | Potency [5] | Potency [6] | Potency [7] | Potency [8] | Potency [9] | Potency [10] | Potency [11] | max response [12] -5.49% and 15.2% | Potency [13] | Potency [14] | Potency [15] | Potency [20] | Potency [16] | Potency [17]
